Assay results taken from the supplement of paper PMC10849652.
The full data set covers some 7,900 targets. This sample favours those with a hit. About 0.6% of all pairs of compound and target were hits. Values without a mark were called inactive.

Legend:
Assay in all cases: log2 fold change, soluble protein after heating vs DMSO (PISA); higher = thermal stabilisation; K562 cells, 10 uM, 30 min; active = over 0.2 and 3.5 SD of the protein, either way, in both replicates (recomputed)
erlotinib = compound: C#Cc1cccc(Nc2ncnc3cc(OCCOC)c(OCCOC)cc23)c1 [erlotinib]
Summary of the method: (§1)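 Soluble protein was defined as the supernatant after 21,000xg for 90 min. It came from K562 cells at 2×10^6 cells/mL given 10 μM compound for 30 min, heated in aliquots for 3 min across 48°C-58°C, pooled, and extracted in PBS with 0.5% NP-40 at 4°C, and was quantified by TMTpro 16plex LC-MS/MS with equalised channel sums. Thermal stability against control samples, from duplicates, is reported as log2 fold change.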

[1] = compound: C/C(=N\NC(=O)C1=CC(=CC=C1)S(=O)(=O)N2CCOCC2)/C3=C(C=CC(=C3)Cl)O
Summary of the method: as §1

[2] = compound: C1=CC(=C(C=C1Cl)C2=NC3=NC=CN=C3C(=N2)NC4=CC=NC=C4)F
Summary of the method: as §1

[3] = compound: C1=CC(=CC=C1C2=NC3=C(N2)C=C(C=C3)C(=O)N)OC4=CC=C(C=C4)Cl
Summary of the method: as §1

[4] = compound: C1=CC2=C(C=CC(=C2)/C=C\3/C(=O)NC(=NCC4=CC=CS4)S3)N=C1
Summary of the method: as §1

[5] = compound: C1=CC2=NC=CN=C2C=C1/C=C/3\C(=O)NC(=O)S3
Summary of the method: as §1

[6] = compound: C1=CC=C(C=C1)C2=NC(=C(N2)C3=CC=NC=C3)C4=CC(=C(C=C4)Cl)O
Summary of the method: as §1

[7] = compound: C1=CC=C2C(=C1)C3=NNC4=CC=CC(=C43)C2=O
Summary of the method: as §1

[8] = compound: C1CCN(C1)C(=O)NC2=CC=CC(=C2)NC3=NC=C(C(=N3)NCCC4=CN=CN4)Br
Summary of the method: as §1

[9] = compound: C1CN(CCC1(CC2=CC=C(C=C2)Cl)N)C3=NC=NC4=C3C=CN4
Summary of the method: as §1

IRAK-1-4 Inhibitor I = compound: C1COCCN1CCN2C3=CC=CC=C3N=C2NC(=O)C4=CC(=CC=C4)[N+](=O)[O-] [IRAK-1-4 Inhibitor I]
Summary of the method: as §1

ibrutinib = compound: C=CC(=O)N1CCC[C@@H](n2nc(-c3ccc(Oc4ccccc4)cc3)c3c(N)ncnc32)C1 [ibrutinib]
Summary of the method: as §1

[10] = compound: CC(=O)c1cnc2ccc(-c3cc(Cl)c(O)c(Cl)c3)nc2c1N[C@H]1CC[C@H](CN(C)C)CC1
Summary of the method: as §1

ralimetinib = compound: CC(C)(C)Cn1c(N)nc2ccc(-c3[nH]c(C(C)(C)C)nc3-c3ccc(F)cc3)nc21 [ralimetinib]
Summary of the method: as §1

[11] = compound: CC(C)(O)CC(=O)NCCn1ccc2ncnc(Nc3ccc(Oc4cccc(C(F)(F)F)c4)c(Cl)c3)c21
Summary of the method: as §1

[12] = compound: CC(C)C1=C2N=C(C=C(N2N=C1)NCC3=CC=CC=C3)NCCCCCCN
Summary of the method: as §1

[13] = compound: CC(C)C[C@@H](C=O)NC(=O)[C@H](CC(C)C)NC(=O)[C@H](CC(C)C)NC(=O)OCc1ccccc1
Summary of the method: as §1

pinometostat = compound: CC(C)N(C[C@H]1O[C@@H](n2cnc3c(N)ncnc32)[C@H](O)[C@@H]1O)[C@H]1C[C@@H](CCc2nc3cc(C(C)(C)C)ccc3[nH]2)C1 [pinometostat]
Summary of the method: as §1

[14] = compound: CC1=C(C(CC(=O)N1)C2=CC=C(C=C2)C(F)(F)F)C(=O)NC3=C(C=C4C(=C3)C=NN4)F
Summary of the method: as §1

[15] = compound: CC1=C(C2=C(C=C1)C(=O)C3=CC=CC=C3N2CCCN)C
Summary of the method: as §1

Sequence of UniProt Q9BY42 (Q9BY42 whole entry, looked up): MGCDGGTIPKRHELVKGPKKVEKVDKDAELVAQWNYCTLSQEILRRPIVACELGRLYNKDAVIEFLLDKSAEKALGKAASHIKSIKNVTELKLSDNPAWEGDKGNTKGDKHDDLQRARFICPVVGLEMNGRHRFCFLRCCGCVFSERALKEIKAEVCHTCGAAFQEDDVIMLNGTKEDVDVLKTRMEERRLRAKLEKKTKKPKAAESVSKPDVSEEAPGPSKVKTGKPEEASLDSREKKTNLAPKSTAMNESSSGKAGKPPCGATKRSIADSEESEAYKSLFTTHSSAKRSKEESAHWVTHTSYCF
Sequence of UniProt O00584 (O00584 whole entry, looked up): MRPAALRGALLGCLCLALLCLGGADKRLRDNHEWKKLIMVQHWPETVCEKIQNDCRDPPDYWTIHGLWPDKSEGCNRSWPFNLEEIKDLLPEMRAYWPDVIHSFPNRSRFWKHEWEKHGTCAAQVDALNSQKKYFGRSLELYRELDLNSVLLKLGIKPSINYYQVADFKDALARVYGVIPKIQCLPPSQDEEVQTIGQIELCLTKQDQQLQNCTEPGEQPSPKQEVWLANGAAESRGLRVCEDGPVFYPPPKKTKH
Sequence of UniProt Q6NT16 (Q6NT16 whole entry, looked up): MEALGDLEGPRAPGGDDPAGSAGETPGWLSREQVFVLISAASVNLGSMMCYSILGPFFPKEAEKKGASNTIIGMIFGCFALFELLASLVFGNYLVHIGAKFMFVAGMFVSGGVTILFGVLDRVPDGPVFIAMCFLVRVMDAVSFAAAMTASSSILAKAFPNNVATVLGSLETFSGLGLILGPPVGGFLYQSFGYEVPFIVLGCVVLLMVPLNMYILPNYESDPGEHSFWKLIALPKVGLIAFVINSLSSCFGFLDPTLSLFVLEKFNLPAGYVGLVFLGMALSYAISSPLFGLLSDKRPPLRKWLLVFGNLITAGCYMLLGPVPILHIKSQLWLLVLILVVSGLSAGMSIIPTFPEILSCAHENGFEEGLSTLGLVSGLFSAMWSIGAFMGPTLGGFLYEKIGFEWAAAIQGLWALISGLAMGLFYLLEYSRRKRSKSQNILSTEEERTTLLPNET
Sequence of UniProt P18754 (P18754 whole entry, looked up): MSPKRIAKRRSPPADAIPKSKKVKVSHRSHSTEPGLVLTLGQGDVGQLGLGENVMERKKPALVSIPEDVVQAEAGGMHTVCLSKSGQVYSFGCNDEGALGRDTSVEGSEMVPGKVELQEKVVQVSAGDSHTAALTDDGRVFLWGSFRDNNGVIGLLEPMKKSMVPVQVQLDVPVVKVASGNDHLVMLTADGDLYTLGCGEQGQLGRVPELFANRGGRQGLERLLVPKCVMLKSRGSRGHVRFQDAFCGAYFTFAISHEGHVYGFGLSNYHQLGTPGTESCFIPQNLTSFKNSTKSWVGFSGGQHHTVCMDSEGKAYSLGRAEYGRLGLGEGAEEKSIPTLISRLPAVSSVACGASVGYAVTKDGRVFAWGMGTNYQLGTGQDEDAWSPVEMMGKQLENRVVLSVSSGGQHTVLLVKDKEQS
Sequence of UniProt Q96ER3 (Q96ER3 whole entry, looked up): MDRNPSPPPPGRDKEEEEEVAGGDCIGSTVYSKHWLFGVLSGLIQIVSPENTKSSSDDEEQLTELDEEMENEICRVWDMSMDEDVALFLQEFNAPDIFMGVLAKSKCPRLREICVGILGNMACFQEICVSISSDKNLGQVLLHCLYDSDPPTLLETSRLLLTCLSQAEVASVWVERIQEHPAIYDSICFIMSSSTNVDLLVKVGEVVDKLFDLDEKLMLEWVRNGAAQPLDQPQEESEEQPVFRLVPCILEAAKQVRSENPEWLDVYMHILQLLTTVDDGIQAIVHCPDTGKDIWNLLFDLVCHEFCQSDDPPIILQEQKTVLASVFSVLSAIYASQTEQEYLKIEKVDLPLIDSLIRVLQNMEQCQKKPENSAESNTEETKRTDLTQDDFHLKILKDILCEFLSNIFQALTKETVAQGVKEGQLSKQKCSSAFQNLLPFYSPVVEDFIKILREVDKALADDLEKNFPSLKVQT
Sequence of UniProt Q13530 (Q13530 whole entry, looked up): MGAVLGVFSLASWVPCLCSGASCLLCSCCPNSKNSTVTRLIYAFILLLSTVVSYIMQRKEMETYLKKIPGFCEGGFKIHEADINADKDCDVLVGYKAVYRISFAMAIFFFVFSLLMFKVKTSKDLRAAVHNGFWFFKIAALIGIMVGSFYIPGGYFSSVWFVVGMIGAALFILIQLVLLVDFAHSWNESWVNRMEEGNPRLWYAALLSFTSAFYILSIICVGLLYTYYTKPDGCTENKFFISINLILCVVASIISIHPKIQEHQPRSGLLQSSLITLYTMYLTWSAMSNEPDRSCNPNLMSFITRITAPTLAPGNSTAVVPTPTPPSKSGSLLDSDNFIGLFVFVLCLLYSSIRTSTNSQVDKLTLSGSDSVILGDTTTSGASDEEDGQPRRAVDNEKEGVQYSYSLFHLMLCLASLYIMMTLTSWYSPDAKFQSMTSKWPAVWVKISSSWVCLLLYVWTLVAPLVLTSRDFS
Sequence of UniProt Q13546 (Q13546 whole entry, looked up): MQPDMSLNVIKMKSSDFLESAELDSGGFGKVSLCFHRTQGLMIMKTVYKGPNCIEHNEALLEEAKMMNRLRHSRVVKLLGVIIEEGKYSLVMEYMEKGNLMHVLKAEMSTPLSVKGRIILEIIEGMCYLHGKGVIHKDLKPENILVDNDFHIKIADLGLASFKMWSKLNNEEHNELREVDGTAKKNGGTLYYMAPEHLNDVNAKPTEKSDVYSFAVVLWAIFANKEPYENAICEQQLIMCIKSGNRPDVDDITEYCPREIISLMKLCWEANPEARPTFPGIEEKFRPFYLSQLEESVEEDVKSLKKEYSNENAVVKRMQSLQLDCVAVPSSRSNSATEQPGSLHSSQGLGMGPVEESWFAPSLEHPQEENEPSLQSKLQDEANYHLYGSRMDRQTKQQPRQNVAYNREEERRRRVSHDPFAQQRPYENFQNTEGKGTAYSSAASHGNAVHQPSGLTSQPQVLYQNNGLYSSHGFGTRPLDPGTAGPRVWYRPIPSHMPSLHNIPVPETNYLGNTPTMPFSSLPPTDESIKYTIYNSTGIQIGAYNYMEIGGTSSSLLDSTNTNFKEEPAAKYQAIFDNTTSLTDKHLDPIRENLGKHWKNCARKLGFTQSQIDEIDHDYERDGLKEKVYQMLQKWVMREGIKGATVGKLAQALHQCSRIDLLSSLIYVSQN
Sequence of UniProt Q15436 (Q15436 whole entry, looked up): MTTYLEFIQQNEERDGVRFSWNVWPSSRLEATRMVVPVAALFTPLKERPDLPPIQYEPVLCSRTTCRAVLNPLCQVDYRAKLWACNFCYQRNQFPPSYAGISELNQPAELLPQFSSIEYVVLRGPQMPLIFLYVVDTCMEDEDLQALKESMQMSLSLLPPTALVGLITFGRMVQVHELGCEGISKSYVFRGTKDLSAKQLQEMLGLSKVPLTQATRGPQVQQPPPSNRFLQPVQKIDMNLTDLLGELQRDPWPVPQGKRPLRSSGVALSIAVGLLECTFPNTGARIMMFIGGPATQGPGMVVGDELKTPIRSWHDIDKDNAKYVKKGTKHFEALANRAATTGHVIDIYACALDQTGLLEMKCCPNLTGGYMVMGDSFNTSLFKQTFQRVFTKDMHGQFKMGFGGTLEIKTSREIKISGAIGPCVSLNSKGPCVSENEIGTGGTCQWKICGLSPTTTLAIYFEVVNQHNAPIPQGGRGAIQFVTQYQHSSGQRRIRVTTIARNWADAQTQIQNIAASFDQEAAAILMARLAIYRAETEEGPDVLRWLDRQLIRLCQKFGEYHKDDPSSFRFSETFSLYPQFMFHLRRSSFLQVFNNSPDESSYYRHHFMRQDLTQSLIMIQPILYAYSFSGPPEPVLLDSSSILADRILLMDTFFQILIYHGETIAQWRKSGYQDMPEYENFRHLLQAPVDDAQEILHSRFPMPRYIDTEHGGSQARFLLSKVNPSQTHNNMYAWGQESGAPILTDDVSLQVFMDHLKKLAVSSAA
Sequence of UniProt Q96D15 (Q96D15 whole entry, looked up): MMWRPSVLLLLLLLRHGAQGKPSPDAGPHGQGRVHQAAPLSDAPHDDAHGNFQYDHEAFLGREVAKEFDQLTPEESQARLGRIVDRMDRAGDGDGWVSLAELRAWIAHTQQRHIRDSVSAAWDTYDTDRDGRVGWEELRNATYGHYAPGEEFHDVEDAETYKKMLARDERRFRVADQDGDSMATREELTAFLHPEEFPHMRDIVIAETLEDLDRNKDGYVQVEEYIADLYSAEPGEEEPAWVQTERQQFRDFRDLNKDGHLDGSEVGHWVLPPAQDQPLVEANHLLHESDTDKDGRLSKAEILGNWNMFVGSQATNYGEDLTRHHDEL

Target | log2 fold change (erlotinib) | log2 fold change [1] | log2 fold change [2] | log2 fold change [3] | log2 fold change [4] | log2 fold change [5] | log2 fold change [6] | log2 fold change [7] | log2 fold change [8] | log2 fold change [9] | log2 fold change (IRAK-1-4 Inhibitor I) | log2 fold change (ibrutinib) | log2 fold change [10] | log2 fold change (ralimetinib) | log2 fold change [11] | log2 fold change [12] | log2 fold change [13] | log2 fold change (pinometostat) | log2 fold change [14] | log2 fold change [15]
RPS3A (UniProt P61247) | -0.178 | -0.041 | -0.232 | 0.062 | -0.039 | -0.035 | -0.028 | 0 | 0.088 | -0.162 | -0.133 | 0.028 | 0.072 | 0.053 | 0.069 | -0.071 | 0.059 | 0.108 | 0.03 | -0.565 (active)
RNASET2 (UniProt O00584) | 0.027 | -0.007 | -0.006 | 0.002 | 0.012 | -0.014 | -0.001 | -0.027 | 0.034 | 0.052 | 0.028 | 0.042 | 0 | -0.082 | 0.029 | -0.206 | -0.004 | -0.014 | 0.045 | -0.061
RPS12 (UniProt P25398) | -0.115 | -0.082 | -0.072 | -0.001 | -0.021 | -0.002 | 0.008 | -0.02 | 0.027 | -0.05 | -0.063 | 0.036 | 0.051 | 0.043 | 0.003 | 0.036 | -0.024 | 0.024 | 0.095 | -0.314 (active)
SLC18B1 (UniProt Q6NT16) | -0.011 | -0.09 | 0.067 | 0.06 | 0.108 | 0 | 0.12 | 0.002 | -0.037 | 0.081 | 0.135 | 0.042 | 0.016 | -0.044 | -0.023 | -0.356 (active) | -0.05 | 0.02 | 0.05 | -0.036
RBM8A (UniProt Q9Y5S9) | -0.021 | -0.014 | 0.012 | -0.008 | -0.076 | 0.024 | -0.069 | -0.035 | 0.025 | 0.003 | -0.027 | -0.017 | 0.127 | -0.015 | -0.002 | 0.128 | 0.024 | -0.015 | -0.029 | 0.027
SEC23A (UniProt Q15436) | 0.026 | 0.1 | 0.022 | -0.036 | -0.024 | 0.021 | 0.005 | -0.018 | 0.019 | -0.019 | 0.06 | 0 | 0.077 | 0.026 | -0.123 | -0.014 | -0.006 | -0.004 | 0.024 | 0.121
RCC1 isoform 2 (UniProt P18754) | 0.158 | 0.195 | 0.11 | 0.03 | 0.105 | -0.004 | -0.003 | 0.018 | -0.09 | 0.011 | -0.026 | -0.04 | -0.14 | 0 | -0.16 | -0.094 | 0.041 | 0.023 | -0.08 | -0.899 (active)
RPS15 (UniProt P62841) | -0.173 | -0.259 | -0.208 | 0.016 | 0.028 | -0.092 | 0.036 | -0.131 | 0.188 | -0.138 | -0.114 | 0.11 | -0.042 | 0.076 | 0.103 | -0.043 | 0.11 | 0.088 | 0.071 | -0.574 (active)
RTF2 (UniProt Q9BY42) | 0.026 | 0.063 | 0.035 | -0.049 | -0.049 | -0.023 | -0.035 | -0.02 | -0.074 | 0.045 | 0 | -0.096 | -0.017 | -0.022 | 0.032 | 0.164 | 0.098 | -0.059 | -0.025 | -0.054
RPL38 (UniProt P63173) | 0.024 | -0.05 | -0.148 | 0.026 | -0.102 | -0.025 | -0.027 | 0.026 | 0.033 | -0.106 | 0.014 | 0.01 | 0 | 0.043 | 0.113 | 0 | 0.124 | 0.07 | 0.013 | -0.026
RNF167 (UniProt Q9H6Y7) | -0.133 | -0.073 | -0.069 | 0.052 | 0.025 | 0.025 | -0.004 | -0.07 | -0.018 | -0.009 | -0.001 | 0.015 | 0.039 | -0.018 | -0.025 | -0.047 | -0.009 | 0.015 | 0.064 | 0
SAAL1 (UniProt Q96ER3) | -0.044 | 0.028 | 0.046 | 0.022 | -0.033 | 0.125 | -0.041 | -0.007 | 0.042 | -0.03 | 0.019 | -0.035 | 0.578 (active) | -0.033 | -0.112 | 0.012 | 0.032 | 0.073 | 0.026 | 0.239 (active)
SERINC3 (UniProt Q13530) | -0.051 | 0.016 | -0.064 | 0.041 | -0.043 | 0.063 | 0.006 | 0.029 | 0.007 | 0.06 | -0.006 | -0.01 | -0.027 | -0.14 | -0.304 | -0.399 (active) | 0.17 | -0.01 | 0 | -0.039
RCN3 (UniProt Q96D15) | 0.033 | 0.013 | 0.058 | 0.048 | 0.03 | -0.029 | -0.057 | -0.023 | 0.07 | -0.103 | 0.131 | 0.075 | -0.048 | -0.013 | 0.013 | 0.047 | 0.026 | -0.035 | 0.05 | -0.031
RIPK1 (UniProt Q13546) | 0.013 | -0.008 | -0.028 | 0 | 0.068 | -0.016 | 0.004 | 0.219 | 0.002 | -0.015 | -0.104 | -0.081 | -0.201 | 0.195 | -0.023 | -0.23 | 0.14 | 0.123 | -0.014 | 0.056
RABGAP1L isoform 5 (UniProt Q5R372) | 0.114 | 0.043 | -0.076 | 0.089 | -0.007 | 0.045 | – | -0.097 | 0.023 | 0.016 | 0.04 | -0.031 | -0.025 | – | -0.057 | -0.125 | – | -0.17 | -0.297 | -0.271
